HCV inh: qHTS Assay for Inhibitors of Hepatitis C Virus (HCV); Huh7.5.1 HCVcc-Cre infection, luciferase reporter, 44 h; Potency, µM (titrated, usually from 41.8 µM), without a hit: at the highest dose activity change, negative = inhibition, hits mostly inhibitors; actives 3.4% (n = 340,000); AID 651820, 2012; further: potency means the concentration at half of the fitted maximal effect; on the % scale 0 is the no-effect control and ±100 the full control effect
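Infectious HCVcc-Cre (~0.5 moi) was added to cells just after compound, with cells seeded 4 h earlier at 1,000 per well. Luciferase activity after 44 h culture reported infection; substrate was incubated 15 min at room temperature before reading.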
Shiga inhibitor: A qHTS for Small Molecule Inhibitors of Shiga Toxin; Vero cells, Shiga toxin protein synthesis inhibition reporter; inhibition, % at 38.7 µM; actives 9.2% (n = 290,000); AID 2315, 2010; in the data active means inhibition mostly above about 28%, no sharp cut-off; inactive means mostly below about 43%; further: 0% is about no effect
Pf growth 96h: Primary qHTS for delayed death inhibitors of the malarial parasite plastid, 96 hour incubation; P. falciparum luciferase reporter growth, 96 h; Potency, µM (top dose mostly 28.7 µM), without a hit: at the top dose activity change, negative = inhibition, actives largely listed as inhibitors; actives 6.9% (n = 320,000); further: potency means the concentration at half of the fitted maximal effect; on the % scale 0 is the no-effect control and ±100 the full control effect
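Parasite growth measured via integrated firefly luciferase reporter in P. falciparum. Infected erythrocytes at 2% hematocrit, 0.05% parasitemia final were treated 96 hours at 37 C under 5% CO2, and luminescence was read.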
HCMV inh: qHTS Assay for inhibitors of the human cytomegalovirus (HCMV) | HFF cells, HCMV-luciferase reporter, 72 h; hits give low values | activity change, negative = inhibition, % at 57.5 µM | actives 4.5% (n = 410,000) | AID 1259415, 2018; in the data active means activity change below about -60%; inconclusive means no clear call, values can overlap the other calls; inactive means above about -39%; further: on the % scale 0 is the no-effect control and ±100 the full control effect
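Luciferase read-out from HCMV-luciferase-infected HFFs (MOI 1 PFU/cell) 72 h post infection at 37C; compounds added after 16 h cell attachment; activity normalized between buffer-only basal and Salinomycin (10uM) inhibitor controls.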
Pf growth 48h: Primary qHTS for delayed death inhibitors of the malarial parasite plastid, 48 hour incubation | P. falciparum luciferase growth in erythrocytes, 48 h | Potency, µM (doses to about 28.7 µM), for the others: at the top dose activity change, negative = inhibition, hits mostly inhibitors | actives 5.9% (n = 310,000); further: potency means the concentration at half of the fitted maximal effect; on the % scale 0 is the no-effect control and ±100 the full control effect
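Luciferase-expressing parasites in RBCs, 2% Hct / 0.1% parasitemia final; RPMI 1640 + 0.5% Albumax; 37 C, 5% CO2, one generation; luminescence read-out, lower signal = inhibition.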
Cycloheximide cs: Cycloheximide Counterscreen for Small Molecule Inhibitors of Shiga Toxin | cell reporter, cycloheximide protein synthesis inhibition counterscreen | max response, % | actives 12% (n = 300,000); in the data active means max response mostly above about 13%, no sharp cut-off; inactive means mostly below about 14%; further: read at 38.3 µM for the half of the compounds with a filed dose; 0% is about no effect
An asterisk follows results filed as active; [ ] = another dose, or the depositor's remark. The list is not random: actives were taken first. Their share in the collection is about 21%. Unless noted, the call rests on the fitted dose curve; in most records, active means well fitted inhibition curve with a large enough effect; inconclusive means small, poorly fitted or top-dose-only effect, or another doubt; inactive means no such curve, though single readings can be large or run the other way.

Results for COc1cccc(COC(=O)C2CC(=O)N(Cc3ccc(C)cc3)C2)c1OC (stereo not given) ?
HCV inh: 0.9%; Pf growth 96h: -1.1%; HCMV inh: 2.0; Pf growth 48h: 4.7%

What do the screens show for `COc1c(Cl)cnn(-c2ccccc2)c1=O`?
HCV inh: inconclusive; Shiga inhibitor: -6.3; Pf growth 96h: 0.0%; HCMV inh: -29.1; Pf growth 48h: -4.8%; Cycloheximide cs: 0.8

What do the screens show for `CCOc1ccc2nc(SCC(=O)c3cccs3)sc2c1`?
HCV inh: -7.5%; Shiga inhibitor: 139.3*; HCMV inh: 60.5; Pf growth 48h: 192.5%; Cycloheximide cs: 41.8*

What do the screens show for `O=[N+]([O-])c1ccc(O)c(/C=N/Nc2ccccc2Cl)c1`?
HCV inh: inconclusive; Shiga inhibitor: 68.8*; Pf growth 96h: -19.6%; HCMV inh: -10.4; Pf growth 48h: 97.4%; Cycloheximide cs: 39.6*

How did CC(C)(C)C(=O)Nc1ccc2nc(SCC(=O)N3CCc4ccccc43)sc2c1 do in these assays?
HCMV inh: -8.5

How did Cc1cccc(C(=O)Nc2ccc(C(=O)OCc3cc(=O)n4c5c(sc4n3)CCCC5)cc2)c1 do in these assays?
HCMV inh: 14.6

How did O=C(NCc1ccco1)c1ccc(F)c(S(=O)(=O)N2CCCCC2)c1 do in these assays?
HCV inh: -12.4%; Shiga inhibitor: -9.3; Pf growth 96h: inconclusive; HCMV inh: -24.4; Pf growth 48h: inconclusive; Cycloheximide cs: -0.7

Results for O=S(=O)(NCC(O)c1ccccc1)c1cc(Cl)sc1Cl (stereo not given) ?
HCV inh: 17.0%; Shiga inhibitor: 24.6*; Pf growth 96h: 2.2%; HCMV inh: -13.0; Pf growth 48h: inconclusive; Cycloheximide cs: 10.3

Results for O=C(CCn1c(=O)oc2ccccc21)Nc1ccc(C(=O)O)cc1 ?
HCV inh: 4.0%; Shiga inhibitor: -18.3; Pf growth 96h: 20.7%; HCMV inh: 15.4; Pf growth 48h: 14.0%; Cycloheximide cs: -2.6

How did COc1ccccc1CNS(=O)(=O)c1ccc2c(c1)CC(C)N2C(=O)C1CCC1 (stereo not given) do in these assays?
HCV inh: inconclusive; Shiga inhibitor: -2.0; Pf growth 96h: -21.4%; HCMV inh: -61.3*; Pf growth 48h: inconclusive; Cycloheximide cs: 8.6

Results for Cc1ccc(C)c(S(=O)(=O)N2CCN(C(=O)c3ccccn3)CC2)c1 ?
HCV inh: 11.2%; Pf growth 96h: -20.5%; HCMV inh: 3.1; Pf growth 48h: -11.5%

How did Cc1ccc2[nH]c(-c3cccc(N)c3)cc2c1 do in these assays?
HCV inh: -15.2%; Shiga inhibitor: 97.4*; Pf growth 96h: 21.4%; HCMV inh: 114.0; Pf growth 48h: 39.0%; Cycloheximide cs: 30.3*

Results for CCN(CC)C(=O)CC(c1ccc(OC)cc1)c1c(O)cc(OC)cc1OC (stereo not given) ?
HCV inh: 4.2%[8.37 µM]; Shiga inhibitor: 16.3; Pf growth 96h: -14.6%; HCMV inh: -3.0; Pf growth 48h: inconclusive; Cycloheximide cs: -9.2

What do the screens show for `O=C(COC(=O)c1cnccn1)NCCc1ccccc1`?
HCV inh: 6.6%; Shiga inhibitor: -8.7; Pf growth 96h: 19.5%; HCMV inh: -23.3; Pf growth 48h: inconclusive; Cycloheximide cs: -3.1

Results for COC(=O)[C@@]12C[C@@H](CC(=O)NCC34CC5CC(CC(C5)C3)C4)C(=O)N(Cc3ccc4c(c3)OCO4)C1=CCC(C)(C)C2 ?
HCMV inh: 61.6

Results for CNCc1c(OCc2ccccc2F)ccc2ccccc12 ?
HCV inh: 8.91µM*; Shiga inhibitor: 19.9; Pf growth 96h: 54.6%; HCMV inh: inconclusive; Pf growth 48h: -25.0%; Cycloheximide cs: -1.6

What do the screens show for `CC(C)N1CCN(CCCc2ccccc2)CC1CCO` (stereo not given)?
HCV inh: 6.5%; Shiga inhibitor: -1.8; Pf growth 96h: 13.1µM*; HCMV inh: -30.3; Pf growth 48h: -8.2%; Cycloheximide cs: 1.0

How did COC(=O)CCC(=O)Nc1nc(-c2ccccc2)cs1 do in these assays?
HCV inh: -11.2%; HCMV inh: 57.7
